# Source: PubChem BioAssay (NCI)
# This is part of a sample that, as a whole, favours compounds with a hit. Of some 83,000 tested, about 20% had one in any assay.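 The endpoint reported here, percent growth, reads 100 for growth as untreated, 0 for no net growth and -100 for all cells dead.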 Unmarked numbers belong to inactive results. Calls of active or inactive are those of the source. The calls were made as follows: active = growth percent below 10; inactive = the rest.
# Experiments:
# Assay in all cases: NCI-60 one-dose screen, 48 h (100 = growth as untreated, 0 = no growth, -100 = all killed)
# Conditions in all cases: 10 µM unless noted
# SR leukemia = test system: SR leukemia
# RPMI-8226 leukemia = test system: RPMI-8226 leukemia
# OVCAR-8 ovarian = test system: OVCAR-8 ovarian
# OVCAR-5 ovarian = test system: OVCAR-5 ovarian
# OVCAR-4 ovarian = test system: OVCAR-4 ovarian
# SK-OV-3 ovarian = test system: SK-OV-3 ovarian
# IGROV1 ovarian = test system: IGROV1 ovarian
# OVCAR-3 ovarian = test system: OVCAR-3 ovarian
# HS 578T breast = test system: HS 578T breast
# NCI/ADR-RES ovarian = test system: NCI/ADR-RES ovarian
Compound,growth (SR leukemia),growth (RPMI-8226 leukemia),growth (OVCAR-8 ovarian),growth (OVCAR-5 ovarian),growth (OVCAR-4 ovarian),growth (SK-OV-3 ovarian),growth (IGROV1 ovarian),growth (OVCAR-3 ovarian),growth (HS 578T breast),growth (NCI/ADR-RES ovarian)
N#CCc1ncc(-c2ccc(C(F)(F)F)cc2)c(NC2CCCCCC2)n1,-23.8% [100 µM] (active),-32% [100 µM] (active),26% [100 µM],50.2% [100 µM],42.5% [100 µM],74.9% [100 µM],44.9% [100 µM],-19% [100 µM] (active),52.7% [100 µM],28.3% [100 µM]
CCCC(C)c1cc(Cc2cc(Cl)cc(Cl)c2O)c(O)c(Cc2cc(Cl)cc(Cl)c2O)c1 (stereo not given),5.98% (active),-2.65% (active),15%,33.8%,22%,14.6%,28.1%,16.2%,1.09% (active),2.52% (active)
COc1ccc(/C=C(/C(=O)N2CCN(c3ccc(C)cc3)CC2)c2cc(OC)c(OC)c(OC)c2)cc1N,11.3%,12.8%,21.6%,27.1%,43.9%,26.2%,24.7%,-27.8% (active),32.6%,13.7%
Cc1ccc2c(O)c(O)cc(NC(C)CCCN)c2n1 (stereo not given),89.5%,75%,30.7%,87.4%,6.99% (active),102%,86.3%,10.8%,80.8%,91.3%
O=S(=O)(O)c1ccc2c(c1)Sc1cc(S(=O)(=O)O)ccc1O2,107%,101%,104%,92.1%,110%,107%,112%,122%,110%,104%
CCCCCSc1ccc2nc(NC(=O)OCC)sc2c1,34.9%,12.8%,43.6%,64.3%,28.7%,39.1%,46.2%,-7.09% (active),14.1%,11.9%
CC(O)CN(CCO)CCN(CCO)CC(C)O (stereo not given),89.2%,102%,106%,99.7%,109%,114%,115%,112%,108%,112%
O=C1OC(c2ccc(-c3ccccc3)cc2)=C/C1=C/c1c2ccccc2cc2ccccc12,81.2%,85.3%,97.6%,83.7%,95.7%,96%,101%,97.9%,89.8%,96.5%
COC(=O)[C@H](Cc1cn(C)cn1)NC(=O)[C@H](Cc1c[nH]c2ccccc12)NC(=O)Nc1cc(C(F)(F)F)cc(C(F)(F)F)c1,-42.8% [100 µM] (active),-38.4% [100 µM] (active),-78.5% [100 µM] (active),-73.6% [100 µM] (active),-50.7% [100 µM] (active),-89.9% [100 µM] (active),-46.2% [100 µM] (active),-95.7% [100 µM] (active),10.4% [100 µM],69.7% [100 µM]
O=C(N/N=C\c1ccc(-c2ccc(Br)cc2)o1)c1cc2oc(-c3cccc(C(F)(F)F)c3)cc2[nH]1,-3.49% (active),98.4%,103%,88.4%,106%,115%,130%,101%,81.1%,96%
C/C=C/C/C=C/[C@H](C)C[C@H](O)[C@@H]1C[C@@H]2O[C@H]2/C=C/[C@@H]2OC(C)(C)O[C@H]2/C=C/C[C@H](C)CC(=O)O1,18.8%,-5.18% (active),15.8%,68.5%,23.3%,88.5%,25.2%,21.5%,-18.8% (active),7.52% (active)
